Test results from PubChem BioAssay (Tox21).
Inconclusive results are not listed. Entries that show only a call come without a potency. Unmarked numbers belong to inactive results. Activity calls are given as the source filed them. The call rests on the fitted dose curve; in most records, active means well fitted curve in the direction sought with a large enough effect in the repeat runs; inconclusive means weak or mixed curves; inactive means no such curve, though single readings can be large; an effect the other way counts as inactive or inconclusive.

Test: qHTS RealTime-Glo MT Cell Viability Assay in HepG2 cells - 0 hour (AID 1224889); further: nearly all actives have a fitted effect of over 50% in size
Conditions: RealTime-Glo luminescence; series mostly up to 76.8 µM
Outline: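 HepG2 cells were seeded at 600 cells/well together with NanoLuc luciferase and a cell-permeant prosubstrate, preincubated 5 h at 37 C/5% CO2, then pin-dosed with compounds in DMSO. Nonlytic luminescence from viable cells was read at each time point.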

| SMILES | Potency | activity change, negative = cytotoxicity |
| --- | --- | --- |
| CC(=O)OCC(=O)Nc1cc(C#N)cc(NC(=O)COC(C)=O)c1Cl | inactive |  |
| Cc1ccnc(N)c1 | inactive |  |
| CCn1cc(C(=O)O)c(=O)c2cnc(N3CCCC3)nc21 |  | -5.5% [at 6.97 µM] |
| CC(Oc1cc(Cl)ccc1Cl)C(=O)O (stereo unspecified) | inactive |  |
| C/C=C(\C)C(C)=O | inactive |  |
| CCOCCOCC | inactive |  |
| c1ccc2cnccc2c1 | inactive |  |
| CCCCCCCCCCCCCBr | inactive |  |
| CCC(C(=O)OCCN1CCOC(c2ccccc2)C1C)c1ccccc1 (stereo unspecified) | inactive |  |
| CN(C)CCN(C)CCO | inactive |  |
| CC1(C)CC(OC(=O)CCCCCCCCC(=O)OC2CC(C)(C)NC(C)(C)C2)CC(C)(C)N1 |  | 5.75% [at 15.8 µM] |
| CC(=O)O[C@H]1C[C@@H]2CC[C@@]1(C)C2(C)C | inactive |  |
| [O]=[Mo](=[O])=[O] |  | 1.95% [at 15.8 µM] |
| CSc1cnccn1 | inactive |  |
| [O-][n+]1cccc(/C(Cl)=N/OC[C@@H](O)CN2CCCCC2)c1 | inactive |  |
| COC(=O)CCCCC(CCSS/C(CCO)=C(\C)N(C=O)Cc1cnc(C)nc1N)SC(C)=O (stereo unspecified) | inactive |  |
| O=C1CCCCO1 | inactive |  |
| COc1nc(N)nc2nc[nH]c12 | inactive |  |
| O=C(O)CSCC(=O)NC1CCSC1=O (stereo unspecified) | inactive |  |
| CC(C)C[C@@H]1[C@H](c2ccccc2)OC(=O)N1CCCN1CCCCCC1 | inactive |  |
| CC(=O)c1cc(C)oc1C | inactive |  |
| C=C(C)[C@@H]1CC=C(C)C(=O)C1 | inactive |  |
| CC12CCC(C1)C(C)(C)C2O (stereo unspecified) | inactive |  |
| CC(=O)C(C)O (stereo unspecified) | inactive |  |
| CC(=O)CCC1=C(C)CCCC1(C)C | inactive |  |
| CC1OCCC1=O (stereo unspecified) | inactive |  |
| O/N=C/C=N/O | inactive |  |
| CCOC(CN1CCN(CC(C)C(=O)c2ccccc2)CC1)c1ccccc1 (stereo unspecified) |  | 0.232% [at 15.8 µM] |

Test: A CellTox Green Cytotoxicity Assay to monitor cytotoxicity in HepG2 cells - 8 hour (AID 1224890); further: nearly all actives have a fitted effect of over 45% in size
Conditions: CellTox Green fluorescence; series mostly up to 76.8 µM
Outline: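 Using 1536-well format, dye-containing HepG2 suspension was seeded, allowed 5 h at 37 C/5% CO2, dosed by pintool with compounds, positive and negative controls, and imaged for fluorescence across 40 h.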

| SMILES | Potency | cytotoxicity increase |
| --- | --- | --- |
| CC(=O)OCC(=O)Nc1cc(C#N)cc(NC(=O)COC(C)=O)c1Cl | inactive |  |
| c1ccc(B(c2ccccc2)c2ccccc2)cc1 | inactive |  |
| CCn1cc(C(=O)O)c(=O)c2cnc(N3CCCC3)nc21 |  | 3.53% [at 6.97 µM] |
| CC(Oc1cc(Cl)ccc1Cl)C(=O)O (stereo unspecified) | inactive |  |
| C/C=C(\C)C(C)=O | inactive |  |
| CCOCCOCC | inactive |  |
| CCCCCCCCCCCCCBr | inactive |  |
| CCC(C(=O)OCCN1CCOC(c2ccccc2)C1C)c1ccccc1 (stereo unspecified) | inactive |  |
| O=C[O][Al]([O]C=O)[O]C=O | inactive |  |
| Cc1ccc(C(C)NC(=O)[C@@H](NC(=O)OC(C)C)C(C)C)cc1 (stereo partly specified) | inactive |  |
| CC1(C)CC(OC(=O)CCCCCCCCC(=O)OC2CC(C)(C)NC(C)(C)C2)CC(C)(C)N1 |  | -0.141% [at 15.8 µM] |
| CC(=O)O[C@H]1C[C@@H]2CC[C@@]1(C)C2(C)C | inactive |  |
| C=CC/C=C/C | inactive |  |
| CSc1cnccn1 | inactive |  |
| [O-][n+]1cccc(/C(Cl)=N/OC[C@@H](O)CN2CCCCC2)c1 | inactive |  |
| c1ccc(-c2nn[nH]n2)cc1 | inactive |  |
| C=CCSSCCC | inactive |  |
| O=C1CCCCO1 | inactive |  |
| CC1=C(O)C(=O)C(C)O1 (stereo unspecified) | inactive |  |
| COc1nc(N)nc2nc[nH]c12 | inactive |  |
| O=C(O)CSCC(=O)NC1CCSC1=O (stereo unspecified) | inactive |  |
| CC(C)C[C@@H]1[C@H](c2ccccc2)OC(=O)N1CCCN1CCCCCC1 | inactive |  |
| Cc1c(NC(=O)c2cccnc2)c(=O)n(-c2ccccc2)n1C | inactive |  |
| CC(=O)CCC1=C(C)CCCC1(C)C | inactive |  |
| CC1OCCC1=O (stereo unspecified) | inactive |  |
| O/N=C/C=N/O | inactive |  |
| CCOC(CN1CCN(CC(C)C(=O)c2ccccc2)CC1)c1ccccc1 (stereo unspecified) |  | -9.59% [at 15.8 µM] |

Test: qHTS assay to identify small molecule antagonists of the estrogen receptor alpha (ER-alpha) signaling pathway using the BG1 cell line in the presence of 0.1 nM 17-beta-estradiol - cell viability counter screen (AID 1259241); further: nearly all actives have a fitted effect of over 40% in size
Conditions: VM7Luc4E2 (BG1) viability, CellTiter-Fluor protease, 22 h, 0.1 nM estradiol agonist added; series mostly up to 92.4 µM
Outline: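 Estradiol-stimulated (0.1 nM) VM7Luc4E2 cells exposed to compounds 22 hr; viability measured by fluorescence of cleaved CellTiter-Fluor substrate after 30 min.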

| SMILES | outcome | activity change, negative = cytotoxicity |
| --- | --- | --- |
| c1ccc(B(c2ccccc2)c2ccccc2)cc1 | inactive |  |
| Cc1ccnc(N)c1 | inactive |  |
| CCn1cc(C(=O)O)c(=O)c2cnc(N3CCCC3)nc21 |  | -1.69% [at 8.39 µM] |
| C/C=C(\C)C(C)=O | inactive |  |
| CCOCCOCC | inactive |  |
| c1ccc2cnccc2c1 | inactive |  |
| CCCCCCCCCCCCCBr | inactive |  |
| CCC(C(=O)OCCN1CCOC(c2ccccc2)C1C)c1ccccc1 (stereo unspecified) | inactive |  |
| O=C[O][Al]([O]C=O)[O]C=O | inactive |  |
| Cc1ccc(C(C)NC(=O)[C@@H](NC(=O)OC(C)C)C(C)C)cc1 (stereo partly specified) | inactive |  |
| CC(=O)O[C@H]1C[C@@H]2CC[C@@]1(C)C2(C)C | inactive |  |
| C=CC/C=C/C | inactive |  |
| [O-][n+]1cccc(/C(Cl)=N/OC[C@@H](O)CN2CCCCC2)c1 | inactive |  |
| C=CCSSCCC | inactive |  |
| CC1=C(O)C(=O)C(C)O1 (stereo unspecified) | inactive |  |
| COc1nc(N)nc2nc[nH]c12 | inactive |  |
| CC(C)C[C@@H]1[C@H](c2ccccc2)OC(=O)N1CCCN1CCCCCC1 | inactive |  |
| CC(=O)c1cc(C)oc1C | inactive |  |
| C=C(C)[C@@H]1CC=C(C)C(=O)C1 | inactive |  |
| CC12CCC(C1)C(C)(C)C2O (stereo unspecified) | inactive |  |
| Cc1c(NC(=O)c2cccnc2)c(=O)n(-c2ccccc2)n1C | inactive |  |
| CC(=O)C(C)O (stereo unspecified) | inactive |  |
| CC(=O)CCC1=C(C)CCCC1(C)C | inactive |  |
| CC1OCCC1=O (stereo unspecified) | inactive |  |
| O/N=C/C=N/O | inactive |  |
| CCOC(CN1CCN(CC(C)C(=O)c2ccccc2)CC1)c1ccccc1 (stereo unspecified) |  | -7.75% [at 19 µM] |
